Experimental data taken from PubChem BioAssay (NCATS).
Results filed as inconclusive are left out. The source made the active and inactive calls. Calls follow the shape of the dose curve; as a rule, active = well fitted activation curve with a large enough effect; inconclusive = small, poorly fitted or top-dose-only effect; inactive = no such curve, though single readings can be large or run the other way.

Target: Cellular tumor antigen p53 (Homo sapiens) (UniProt P04637)
Experiment: Primary qHTS for small molecule compounds that upregulate eGFP-tagged delta133p53alpha (in N-terminal) cells. (AID 2060322); also: nearly all actives have a fitted effect of over 75% in size;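 as to activation: cells pre-induced with doxycycline then dosed without doxycycline; series mostly up to about 56 µM; 0% = DMSO vehicle and 100% = reference activator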
Conditions: NCI-H358 eGFP-delta133p53alpha fluorescence, 24 h; activation: active compounds read high
In short: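 NCI-H358 cells pre-induced 24 h with 10 ng/ml doxycycline for eGFP-delta133p53alpha, plated dox-free and exposed 24 h at 37C to titrated compounds. Fixed, Hoechst-stained; gated GFP peak intensity by laser scanning cytometry, normalized to DMSO (0%) and 57.5 uM 5-azacytidine (100%).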
Potency is read from the fitted curve at half-maximal effect.

Cellular tumor antigen p53 (Homo sapiens), sequence (P04637 whole entry, looked up): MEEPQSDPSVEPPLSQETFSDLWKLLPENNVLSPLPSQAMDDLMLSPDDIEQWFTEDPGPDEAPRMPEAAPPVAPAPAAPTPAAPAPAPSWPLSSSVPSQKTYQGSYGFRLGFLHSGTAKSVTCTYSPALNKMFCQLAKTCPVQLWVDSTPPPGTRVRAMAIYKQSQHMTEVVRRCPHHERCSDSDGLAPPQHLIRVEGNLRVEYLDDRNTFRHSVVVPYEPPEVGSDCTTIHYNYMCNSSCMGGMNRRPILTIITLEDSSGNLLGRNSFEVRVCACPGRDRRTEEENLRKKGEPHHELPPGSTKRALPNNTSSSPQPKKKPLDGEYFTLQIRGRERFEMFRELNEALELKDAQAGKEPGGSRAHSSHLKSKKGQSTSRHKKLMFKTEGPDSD

Row | SMILES | activation | Potency
1 | COC1=C(OC)C(=O)C(CC=C(C)CCC=C(C)CCC=C(C)CCC=C(C)CCC=C(C)CCC=C(C)CCC=C(C)CCC=C(C)CCC=C(C)CCC=C(C)C)=C(C)C1=O | 0.831% (inactive) | 
2 | CC(C)Cc1ccc(CC(=O)O)cc1 | -36.8% (inactive) | 
3 | COc1cc(OC)cc(-c2ccc3ncc4ccc(=O)n(-c5ccc(N6CCNCC6)c(C(F)(F)F)c5)c4c3c2)c1 | -7.04% (inactive) | 
4 | CN(C)CCC=C1c2ccccc2COc2ccc(CC(=O)O)cc21 | 16.8% (inactive) | 
5 | CN1CCN(C(=O)C2CCCCC2)CC1 | -11.7% (inactive) | 
6 | OC(CCN1CCCCC1)(c1ccccc1)c1ccccc1 | 1.69% (inactive) | 
7 | CN1CCN(N)CC1 | 0.837% (inactive) | 
8 | Cc1cccc(C)c1NC(=O)c1ccc(N)cc1 | -2.82% (inactive) | 
9 | Cc1ncc(CO)c(CO)c1O | -24.3% (inactive) | 
10 | CC(C)C(=O)Nc1cccc(C2CN3CCSC3=N2)c1 (configuration not stated) | 6.69% (inactive) | 
11 | Cc1c(C)n(CCN(C)C)c2ccc(C(=O)OCCN(C)C)cc12 | -11.9% (inactive) | 
12 | NS(=O)(=O)c1cc(C2(O)NC(=O)c3ccccc32)ccc1Cl (configuration not stated) | -33.3% (inactive) | 
13 | CCCCCCCCCCCCCCNCCO | -16.7% (inactive) | 
14 | COc1ccc(C(Cl)=C(c2ccc(OC)cc2)c2ccc(OC)cc2)cc1 | -1.67% (inactive) | 
15 | CCC(=C(c1ccc(O)cc1)c1ccc(OCCNC)cc1)c1ccccc1 | 62.8% (inactive) | 
16 | CCCCCCCCCCCCCCCCCC(=O)O | 24.3% (inactive) | 
17 | CN1CCc2cccc3c2[C@H]1Cc1ccc(O)c(O)c1-3 | 21.8% (inactive) | 
18 | O=C1OC(c2ccc(O)cc2)(c2ccc(O)cc2)c2ccccc21 | 10.7% (inactive) | 
19 | NC(=O)NC1NC(=O)NC1=O (configuration not stated) | -17.5% (inactive) | 

Row | SMILES | activation | Potency
20 | OCc1ccc(Cl)cc1Cl | -7.53% (inactive) | 
21 | CC(=O)OC[C@H]1O[C@@H](OC(C)=O)[C@H](OC(C)=O)[C@@H]1OC(C)=O | 28.8% (inactive) | 
22 | C[C@H](CCC(=O)O)[C@H]1CC[C@H]2[C@H]3[C@@H](CC[C@]12C)[C@@]1(C)CC[C@@H](O)C[C@H]1C[C@@H]3O | -8.06% (inactive) | 
23 | Cc1cc(C)c2nc(-c3ccccn3)cc(C(=O)Nc3ccc(S(=O)(=O)Nc4onc(C)c4C)cc3)c2c1 | 8.11% (inactive) | 
24 | CCN(CC)CC(=O)OCC(=O)[C@@]1(O)CC[C@H]2[C@@H]3CCC4=CC(=O)CC[C@]4(C)[C@H]3[C@@H](O)C[C@@]21C | -4.18% (inactive) | 
25 | CO[C@@H]1[C@@H](OC)[C@H](C)[C@@](O)(CC(=O)O)O[C@H]1[C@H](C)[C@H]1O[C@@]2(CC[C@@](C)([C@H]3CC[C@@](C)([C@@H]4O[C@@H]([C@H]5O[C@](C)(O)[C@H](C)C[C@@H]5C)C[C@@H]4OC4C[C@H](OC)[C@@H](OC)[C@H](C)O4)O3)O2)C[C@H](O)[C@H]1C (some centres not stated) |  | 8.71 µM (active)
26 | O=C(C1CCCCC1)N1CC(=O)N2CCCc3ccccc3C2C1 (configuration not stated) | 4.18% (inactive) | 
27 | Cc1ccc(CCn2c3c(c4cc(Cl)ccc42)CN(C)CC3)cn1 | -20.9% (inactive) | 
28 | O=C(C=Cc1cccnc1)NCCCCC1CCN(C(=O)c2ccccc2)CC1 | 8.39% (inactive) | 
29 | NS(=O)(=O)c1ccc(Cl)c(S(N)(=O)=O)c1 | -10% (inactive) | 
30 | O=C(OCC1(COC(=O)c2cccnc2)CCCC(COC(=O)c2cccnc2)(COC(=O)c2cccnc2)C1O)c1cccnc1 | -11.7% (inactive) | 
31 | Cc1onc(-c2ccccc2)c1C(=O)Cl | 6.21% (inactive) | 
32 | O=C(c1ccc(F)cc1)C1CCN(CCn2c(=S)[nH]c3ccccc3c2=O)CC1 | -8.47% (inactive) | 
33 | COc1cc2c(cc1O)CCC1C2CC[C@@]2(C)C1CC[C@@H]2O (some centres not stated) | 27.6% (inactive) | 
34 | C=C1C(=O)OC2C=C(C)CCC=C(C)CCC12 (configuration not stated) | 22% (inactive) | 
35 | C[C@H]1O[C@H](O[C@H]2[C@H](O)[C@@H](O)[C@@H](O[C@H]3[C@H](O)[C@@H](O)C(O)O[C@H]3CO)O[C@H]2CO)[C@H](O)[C@@H](O)[C@H]1N[C@H]1C=C(CO)[C@@H](O)[C@H](O)[C@@H]1O (some centres not stated) | 140% (inactive) | 
36 | CC(=O)OC[C@H]1O[C@@](COC(C)=O)(O[C@H]2O[C@H](COC(C)=O)[C@@H](OC(C)=O)[C@H](OC(C)=O)[C@H]2OC(C)=O)[C@@H](OC(C)=O)[C@@H]1OC(C)=O | 10.7% (inactive) | 
37 | CC(=O)O[C@]1(C(C)=O)CC[C@@H]2[C@@H]3C[C@H](C)C4=CC(=O)CC[C@]4(C)[C@H]3CC[C@@]21C | 17.1% (inactive) | 
